Source: PubChem
Compounds with a hit are over-represented: about 14% of the library has one in this group of screens.
A350 fluor – compounds fluorescent in Alexa 350 spectral region; 59,000 compounds, 11% hits; max dye-equivalent concentration, M; AID 590; Compound autofluorescence, 340/450 nm, Alexa 350 dye-equivalents; hits give high values; in the data active = max dye-equivalent concentration above about 10 nM; inconclusive = mostly about 1.1 nM to 9.6 nM
HSD17B inhib – HSD17B dehydrogenase inhibition. Q99714. recombinant HSD17B10, NADH fluorescence kinetic. 75,000 compounds, 7.6% hits. Potency, µM (doses to about 57.1 µM), inactives show at the highest dose activity change, negative = inhibition, most hits filed as inhibitors;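 also: the protocol describes HADH2 (HSD17B10) and not the HSD17B4 of the title; potency is read from the fitted curve at half-maximal effect; % is scaled to controls: 0 for no effect and ±100 for the full control effect; nearly all actives have a fitted effect of over 70% in size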
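20 nM HADH2, pH 9.0 Tris/Tween; cpd preinc 15 min RT; start w/ 1 mM NAD+ + 90 uM b-hydroxybutyryl-CoA; kinetic fluor ex360/em450 q30s x 4 min; delta last-first.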
CRE-bla Fsk – CRE-bla signaling modulation under forskolin stimulation | CHO CRE-bla reporter (cAMP response element driving beta-lactamase), forskolin EC10, beta-lactamase ratio | Potency, µM (doses to about 38.2 µM), for inactives: at the top dose activity change, negative = inhibition, usual class: activators | 71,000 compounds, 2.5% hits; active = well fitted activation curve with a large enough effect in the signal ratio, with a control signal flat, not every such curve was filed as active; inconclusive = small, poorly fitted or top-dose-only effect, or effect the other way, or a change in a side signal; the % refers to the signal ratio; also: potency is read from the fitted curve at half-maximal effect; % of control where 0% means no effect
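The 460nm/530nm emission ratio after CCF4 loading defined %Activity, from which AC50 values were obtained. CRE-bla CHO cells received compound dilution series together with an EC10 level of NKH 477 for 3 hours at 37 degrees Celsius.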
4MU fluor – compound fluoresces in the 4-MU spectral region; compound autofluorescence, 340/450 nm, 4-MU equivalents; hits give high values; max dye-equivalent concentration, M; 59,000 compounds, 11% hits; in the data active = max dye-equivalent concentration above about 10 nM; inconclusive = mostly about 1.1 nM to 9.6 nM
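Intrinsic fluorescence at 340/450 nm (ex/em) was read after 15 min at room temperature in pH 8.0, 100 mM Tris. Each compound concentration expressed as 4-MU-equivalent concentration from a six-point 4-MU standard series on each plate.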
AID923 – qHTS Assay for Allosteric/Competitive Inhibitors of Caspase-1: Spectroscopic Profiling in AFC Spectral Region; Potency, µM (doses to about 57.5 µM), for the others: top-dose fluorescence increase, actives largely listed as activators; compound fluorescence, AFC spectral region (405/520 nm); 75,000 compounds, 1.1% hits; also: potency is read from the fitted curve at half-maximal effect; 0% is about no effect
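Compound autofluorescence profiled at 405 nm ex/520 nm em during kinetic caspase 1 run (50 nM enzyme, 5 uM Ac-WEHD-AFC, HEPES pH 7.5, 10 mM DTT). Titration up to 57 uM; baseline from regression intercept, normalized to AFC standard curve.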
HADH2 inhib – blocks human hydroxyacyl-CoA dehydrogenase type II. Q99714. recombinant HADH2, NADH fluorescence, beta-hydroxybutyryl-CoA. Potency, µM (top dose mostly 57.1 µM), without a hit: top-dose activity change, negative = inhibition, usual class: inhibitors. 73,000 compounds, 3.4% hits. AID 886; also: potency is read from the fitted curve at half-maximal effect; % is scaled to controls: 0 for no effect and ±100 for the full control effect; nearly all actives have a fitted effect of over 60% in size
Target sequence (Q99714 whole entry, looked up, one chain of several): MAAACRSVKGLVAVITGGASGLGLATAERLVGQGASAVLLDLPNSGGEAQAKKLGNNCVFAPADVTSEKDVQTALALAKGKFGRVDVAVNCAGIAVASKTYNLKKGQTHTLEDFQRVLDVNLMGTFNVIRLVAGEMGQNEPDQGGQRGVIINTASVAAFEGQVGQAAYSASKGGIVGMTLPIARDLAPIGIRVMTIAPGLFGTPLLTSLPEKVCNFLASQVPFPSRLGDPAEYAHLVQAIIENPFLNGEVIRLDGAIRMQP
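20 nM HADH2 + cpd, 15 min RT; add 1 mM NAD+/90 uM beta-hydroxybutyryl-CoA; kinetic fluorescence 360/450 nm, 4 min. Tris-HCl pH 9.0, 0.01% Tween-20.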
An asterisk follows results filed as active; [ ] = remark or other dose. Unless noted, calls follow the shape of the dose curve; as a rule, active = well fitted curve in the direction sought with a large enough effect; inconclusive = small, poorly fitted or top-dose-only effect, or another doubt; inactive = no such curve, though single readings can be large; an effect the other way counts as inactive or inconclusive.

CCOc1cc2[nH]c(=O)n(CCC(=O)NCCc3ccc(OC)c(OC)c3)c(=O)c2cc1OCC was read as A350 fluor inconclusive, HSD17B inhib -18%, CRE-bla Fsk 2%, 4MU fluor inconclusive, AID923 1% and HADH2 inhib 10%.
COCCn1c(=O)cnc2cnc(Oc3ccccc3)nc21 was read as A350 fluor inactive, HSD17B inhib -12%, CRE-bla Fsk -3%, 4MU fluor inactive, AID923 2% and HADH2 inhib 1%.
CC(C)=CCl was read as HSD17B inhib 6%, CRE-bla Fsk -11%, AID923 0% and HADH2 inhib 6%.
For Cc1nn(Cc2ccc(Cl)cc2)c(C)c1NC(=O)c1cc(-c2ccc3c(c2)OCO3)on1 the results were A350 fluor 1.9e-08M*, HSD17B inhib -5%, CRE-bla Fsk inconclusive, 4MU fluor 2.1e-08M*, AID923 -1% and HADH2 inhib -1%.
Screening CCCC(=O)Nc1sc2c(c1C#N)CCCC2 returned A350 fluor inactive and 4MU fluor inactive.
`CCCn1c(N)c(C(=O)CSc2nc3ccccc3n2CCC#N)c(=O)n(C)c1=O` gave A350 fluor inactive, HSD17B inhib -8%, CRE-bla Fsk 1.6µM*, 4MU fluor inactive, AID923 0% and HADH2 inhib inconclusive.
`CC[C@]1(O)C[C@H]2CN(CCc3c([nH]c4ccccc34)[C@](C(=O)OC)(c3cc4c(cc3OC)N(C)[C@@H]3[C@](O)(C(=O)OC)[C@H](OC(C)=O)[C@]5(CC)C=CCN6CC[C@]43[C@@H]65)C2)C1` gave A350 fluor inactive, HSD17B inhib -18%, CRE-bla Fsk 0.63µM*, 4MU fluor inactive, AID923 -7% and HADH2 inhib 11%.
`Cn1c(SC/C=C/c2ccccc2)nnc1-c1cnccn1` gave A350 fluor inactive, HSD17B inhib 11%, CRE-bla Fsk 25%, 4MU fluor inactive, AID923 -1% and HADH2 inhib 8%.
COc1ccc(OC2C=CC(c3ccccc3)OC2CO)c(C(C)=O)c1 (centres undefined) was read as HSD17B inhib 6%[11.4 µM], AID923 -3%[11.5 µM] and HADH2 inhib 2%[11.4 µM].
O=S(=O)(c1ccc(S(=O)(=O)N2CCN(C3CCCCC3)CC2)cc1)N1CCCCCC1 was read as A350 fluor inactive, HSD17B inhib 0%, CRE-bla Fsk 3%, 4MU fluor inactive, AID923 0% and HADH2 inhib 8%.
For Cc1cc(N)c2ccccc2[n+]1CCCCCCCCCCCCCC[n+]1c(C)cc(N)c2ccccc21 the results were A350 fluor inconclusive, HSD17B inhib inconclusive, CRE-bla Fsk 7%, 4MU fluor inconclusive, AID923 -5% and HADH2 inhib inconclusive.
`c1nc2sc3c(c2c2nnnn12)CCC3` gave HSD17B inhib 32µM*, CRE-bla Fsk -15%, AID923 0% and HADH2 inhib inconclusive.
COc1ccc(C(=O)N2CCC3(CCCN(c4ccccn4)C3)CC2)cc1 was read as A350 fluor inactive, HSD17B inhib inconclusive, CRE-bla Fsk -9%, 4MU fluor inactive, AID923 3% and HADH2 inhib inconclusive.
Screening COC(=O)c1[nH]c2cc(C)ccc2c1NC(=O)CN1CCc2cc(OC)c(OC)cc2C1 returned A350 fluor inactive, HSD17B inhib inconclusive, CRE-bla Fsk 2µM*, 4MU fluor inactive, AID923 -1% and HADH2 inhib 4%.
`COC(=O)c1cc2c(C)nn(-c3ccccc3)c2s1` gave A350 fluor inconclusive, HSD17B inhib 32µM*, CRE-bla Fsk inconclusive, 4MU fluor inconclusive, AID923 1% and HADH2 inhib 25%.
CN(CCOc1ccc(Cl)cc1)c1ccc(S(=O)(=O)N2CCCCC2)cn1 was read as A350 fluor inactive, HSD17B inhib 32µM*, CRE-bla Fsk inconclusive, 4MU fluor inactive, AID923 0% and HADH2 inhib -17%.
